Common to all, as to test: NCI-60 one-dose screen, 48 h (100 = growth as untreated, 0 = no growth, -100 = all killed)
In one assay the test system is SK-MEL-2 melanoma. The note with it: 10 µM.
The test system of another assay is EKVX NSCLC. The note with it: 10 µM.
In a further assay the test system is SN12C renal. The note with it: 10 µM.
In a further assay the test system is TK-10 renal.
For another assay, the system named is ACHN renal. The note with it: 10 µM.
For another assay, the system named is CAKI-1 renal. The note with it: 10 µM.
Another assay has as its system A498 renal. The note with it: 10 µM.
Another assay concerns CCRF-CEM leukemia. The note with it: 10 µM.
The subject of a further assay is MOLT-4 leukemia. The note with it: 10 µM.
In the next assay the test system is UO-31 renal. The note with it: 10 µM.

Structures are written as SMILES. Several values for one entry are separate records, joined by “and”; a condition that tells them apart may be missing. Identical values can stand only once. Compounds without any hit were thinned out: in the full panel of roughly 83,000, 20% have a hit.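 Percent growth is the endpoint: 0 to 100 indicates growth inhibition (40 means 60% inhibition), 0 means no net growth, and negative values indicate cell death.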 A number with no mark means an inactive call. Activity calls are given as the source filed them. The calls were made as follows: active = growth percent below 10; inactive = the rest.

Regarding `Cc1ccc(C)n1-c1ccsc1C(=O)NNC(=O)CCl`, the growth is 91.2% with SK-MEL-2 melanoma; 81.2% in the assay with EKVX NSCLC; 92.2% in the assay on SN12C renal; 105% in the assay with TK-10 renal (10 µM unless noted); 98.5% with ACHN renal; 84.8% with CAKI-1 renal. For the same compound, the results for the growth in the assay with A498 renal, with CCRF-CEM leukemia and in the assay on MOLT-4 leukemia were 104%, 61% and 92.9%, respectively.

`Cc1cc(NC(=O)CSCC(=O)O)no1`: the growth was 122% with SK-MEL-2 melanoma; 93.8% with EKVX NSCLC; 101% in the assay on SN12C renal; 86.6% with TK-10 renal (10 µM unless noted); 105% with ACHN renal; 90% in the assay with CAKI-1 renal. The growth in the assay with A498 renal is 120%; in the assay with CCRF-CEM leukemia, 107%; in the assay with MOLT-4 leukemia, 103%.

For the compound `COc1ccccc1N=Nc1c(O)ccc2cc(S(=O)(=O)O)ccc12`, the growth is 96.4% with SK-MEL-2 melanoma; 95.2% with EKVX NSCLC; 102% in the assay with SN12C renal; 84.7% in the assay with UO-31 renal; 113% in the assay with TK-10 renal (10 µM unless noted); 98.1% in the assay with ACHN renal. Further, the growth in the assay on CCRF-CEM leukemia is 105%; in the assay on MOLT-4 leukemia, 104%.

In the case of `CCCCOC(=O)c1ccc(C(C)C)cc1`, the growth with SK-MEL-2 melanoma is 99.7%; in the assay on EKVX NSCLC, 91.7%; in the assay on SN12C renal, 102%; in the assay with UO-31 renal, 91.7%; in the assay on ACHN renal, 104%; with CAKI-1 renal it was 96.7%. Moreover, the growth in the assay on A498 renal was 87%; with CCRF-CEM leukemia, 112%; with MOLT-4 leukemia it was 83.3%.

In the case of `CC(=O)/C(Cc1ccccc1)=N/O`, the growth in the assay with SK-MEL-2 melanoma was 99.7%; in the assay on EKVX NSCLC, 92.4%; in the assay with SN12C renal, 105%; with UO-31 renal, 96.2%; with ACHN renal it was 98.6%; with CAKI-1 renal it was 100%. The values for the growth in the assay on A498 renal, in the assay with CCRF-CEM leukemia and with MOLT-4 leukemia were 75.6%, 99% and 85%, respectively.

As to `C/C(=N/NC(N)=O)c1ccco1`, the growth is 108% in the assay on SK-MEL-2 melanoma; 100% in the assay with EKVX NSCLC; 110% in the assay on SN12C renal; 95.8% in the assay with UO-31 renal; 102% in the assay with ACHN renal; 102% with CAKI-1 renal. Besides, the growth with A498 renal was 111%; in the assay with CCRF-CEM leukemia it was 106%; with MOLT-4 leukemia it was 89.9%.

`COc1ccccc1NC(=O)c1cc2cc(Br)ccc2cc1O`: the growth was -31.5% (active) in the assay with SK-MEL-2 melanoma; 22.4% with EKVX NSCLC; 9.1% (active) with SN12C renal; -3.91% (active) in the assay with UO-31 renal; 39.8% in the assay on TK-10 renal (10 µM unless noted); -6% (active) in the assay on ACHN renal. For the same compound, the growth in the assay on A498 renal was 18.2%; in the assay with CCRF-CEM leukemia, -4.98% (active); with MOLT-4 leukemia it was -0.261% (active).

On to `O=[N+]([O-])c1ccc(-c2ncc(-c3ccc(Br)cc3)o2)cc1`, for which the growth with SK-MEL-2 melanoma was 99.1%; in the assay with EKVX NSCLC, 101%; with SN12C renal, 103%; in the assay with UO-31 renal it was 84.5%; in the assay on TK-10 renal (10 µM unless noted) it was 108%; in the assay with ACHN renal, 94.2%. Moreover, the growth was 68.4% in the assay on A498 renal, 92.6% in the assay with CCRF-CEM leukemia and 97.6% in the assay with MOLT-4 leukemia.

For `C#Cc1cccc(NC(=O)c2ccc(Cl)cc2Cl)c1`, the growth is 98.6% with SK-MEL-2 melanoma; 91.3% in the assay on EKVX NSCLC; 95.7% in the assay on SN12C renal; 91.7% in the assay with UO-31 renal; 106% with TK-10 renal (10 µM unless noted); 93.5% with ACHN renal. In addition, the growth with A498 renal was 102%; in the assay with CCRF-CEM leukemia it was 88.2%; with MOLT-4 leukemia it was 82.1%.

As to `N#Cc1ccc(NC(=O)Nc2cccc(C#N)c2)cc1`, the growth in the assay on SK-MEL-2 melanoma is 97.3%; in the assay with EKVX NSCLC, 94.5%; in the assay with SN12C renal it was 94%; in the assay with UO-31 renal it was 75.6%; in the assay on TK-10 renal (10 µM unless noted) it was 113%; in the assay on ACHN renal, 92.5%. In addition, the growth was 86% in the assay on A498 renal, 72.4% with CCRF-CEM leukemia and 78.7% with MOLT-4 leukemia.

With `Cc1nc2ccccc2c(C(=O)O)c1O`, the growth in the assay with SK-MEL-2 melanoma is 313%; in the assay with EKVX NSCLC it was 103%; with SN12C renal, 98.3%; with UO-31 renal, 91.2%; in the assay on TK-10 renal (10 µM unless noted) it was 113%; with ACHN renal, 97.8%. The growth in the assay on A498 renal was 117%; in the assay with CCRF-CEM leukemia, 121%; in the assay with MOLT-4 leukemia it was 132%.

For `COc1cccc(O)c1O`, the growth in the assay on SK-MEL-2 melanoma was 72.4%; in the assay on EKVX NSCLC, 99.6%; with SN12C renal, 74.5%; in the assay with UO-31 renal, 70.3%; in the assay with TK-10 renal (10 µM unless noted), 91.2%; in the assay with ACHN renal, 73.2%. Further, the growth in the assay with CCRF-CEM leukemia is 63.8%; in the assay with MOLT-4 leukemia, 64.8%.

For `O=S(=O)(O)c1ccc(O)c2ccccc12`, the growth in the assay with SK-MEL-2 melanoma is 97.2%; in the assay with EKVX NSCLC, 88.9%; in the assay with SN12C renal, 103%; with UO-31 renal it was 77.7%; in the assay on ACHN renal it was 100%; with CAKI-1 renal it was 68.5%. In addition, the growth in the assay on A498 renal is 112%; in the assay on CCRF-CEM leukemia, 99.4%; with MOLT-4 leukemia it was 95.4%.

In the case of `CC(=O)c1sc2c(c1OC(=O)c1ccc(Cl)cc1Cl)c(=O)n(-c1ccccc1)c(=S)n2-c1ccccc1`, the growth in the assay on SK-MEL-2 melanoma is -43.9% (active); in the assay with EKVX NSCLC, 51.4%; in the assay with SN12C renal it was 13.4%; with TK-10 renal (10 µM), -9.03% (active); in the assay on TK-10 renal (100 µM) it was 2.01% (active) and -66.5% (active); with ACHN renal, -18.2% (active). Also, the growth with CAKI-1 renal is 13.5%; in the assay on A498 renal, -41.9% (active); in the assay with CCRF-CEM leukemia, -24.2% (active); with MOLT-4 leukemia it was -11.4% (active).

Take `CCC(C)(C)C1CCC(O)CC1` (configuration not stated): the growth in the assay on SK-MEL-2 melanoma is 103%; in the assay on EKVX NSCLC it was 94.9%; in the assay on SN12C renal it was 98.7%; with TK-10 renal (10 µM unless noted) it was 98.7%; in the assay with ACHN renal, 97.7%; in the assay with CAKI-1 renal, 115%. Besides, the growth was 97.8% in the assay on A498 renal, 93.5% in the assay on CCRF-CEM leukemia and 106% with MOLT-4 leukemia.

As for `Cc1cc2nc(CC(=O)c3cccc([N+](=O)[O-])c3)c(=O)[nH]c2cc1C`, the growth was 95.4% in the assay on SK-MEL-2 melanoma; 59.9% in the assay with EKVX NSCLC; 86.5% in the assay on SN12C renal; 115% in the assay on TK-10 renal (10 µM unless noted); 87.3% in the assay on ACHN renal; 76.5% in the assay with CAKI-1 renal. Moreover, the growth with A498 renal was 127%; in the assay with CCRF-CEM leukemia it was 76.3%; in the assay on MOLT-4 leukemia, 83.4%.

Take `c1csc(-c2cc(-c3cc(-c4cccs4)[nH]n3)n[nH]2)c1`: the growth is 132% in the assay on SK-MEL-2 melanoma; 64.8% with EKVX NSCLC; 97.4% in the assay with SN12C renal; 162% in the assay with TK-10 renal (10 µM unless noted); 92.7% in the assay with ACHN renal; 79.6% with CAKI-1 renal. Besides, the values for the growth in the assay on A498 renal, with CCRF-CEM leukemia and with MOLT-4 leukemia were 139%, 66.1% and 97.7%, respectively.

The record behind these values is PubChem BioAssay (NCI).
